Test results reported in PubChem BioAssay.
Active and inactive are the calls of the source.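 Rule for the calls: active = mean inhibition above 46.5%, the solvent-only control mean plus 3 SD; inactive = the rest.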

These compounds were tested against Nuclear receptor coactivator 2 (Homo sapiens) (UniProt Q15596) (assay: SRC2 coactivator transcriptional activity inhibitors, confirmation, cell-based, luminescence, HEK293, triplicate (AID 652008;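 note: 0% = DMSO-treated cells and 100% = Gossypol at 36 µM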)). Conditions: HEK293 GAL4-SRC2 luciferase reporter, at 8.9 µM, stronger effect = higher value.
Chain of Nuclear receptor coactivator 2 (Homo sapiens) (Q15596 whole entry, looked up, the tested form may be a part): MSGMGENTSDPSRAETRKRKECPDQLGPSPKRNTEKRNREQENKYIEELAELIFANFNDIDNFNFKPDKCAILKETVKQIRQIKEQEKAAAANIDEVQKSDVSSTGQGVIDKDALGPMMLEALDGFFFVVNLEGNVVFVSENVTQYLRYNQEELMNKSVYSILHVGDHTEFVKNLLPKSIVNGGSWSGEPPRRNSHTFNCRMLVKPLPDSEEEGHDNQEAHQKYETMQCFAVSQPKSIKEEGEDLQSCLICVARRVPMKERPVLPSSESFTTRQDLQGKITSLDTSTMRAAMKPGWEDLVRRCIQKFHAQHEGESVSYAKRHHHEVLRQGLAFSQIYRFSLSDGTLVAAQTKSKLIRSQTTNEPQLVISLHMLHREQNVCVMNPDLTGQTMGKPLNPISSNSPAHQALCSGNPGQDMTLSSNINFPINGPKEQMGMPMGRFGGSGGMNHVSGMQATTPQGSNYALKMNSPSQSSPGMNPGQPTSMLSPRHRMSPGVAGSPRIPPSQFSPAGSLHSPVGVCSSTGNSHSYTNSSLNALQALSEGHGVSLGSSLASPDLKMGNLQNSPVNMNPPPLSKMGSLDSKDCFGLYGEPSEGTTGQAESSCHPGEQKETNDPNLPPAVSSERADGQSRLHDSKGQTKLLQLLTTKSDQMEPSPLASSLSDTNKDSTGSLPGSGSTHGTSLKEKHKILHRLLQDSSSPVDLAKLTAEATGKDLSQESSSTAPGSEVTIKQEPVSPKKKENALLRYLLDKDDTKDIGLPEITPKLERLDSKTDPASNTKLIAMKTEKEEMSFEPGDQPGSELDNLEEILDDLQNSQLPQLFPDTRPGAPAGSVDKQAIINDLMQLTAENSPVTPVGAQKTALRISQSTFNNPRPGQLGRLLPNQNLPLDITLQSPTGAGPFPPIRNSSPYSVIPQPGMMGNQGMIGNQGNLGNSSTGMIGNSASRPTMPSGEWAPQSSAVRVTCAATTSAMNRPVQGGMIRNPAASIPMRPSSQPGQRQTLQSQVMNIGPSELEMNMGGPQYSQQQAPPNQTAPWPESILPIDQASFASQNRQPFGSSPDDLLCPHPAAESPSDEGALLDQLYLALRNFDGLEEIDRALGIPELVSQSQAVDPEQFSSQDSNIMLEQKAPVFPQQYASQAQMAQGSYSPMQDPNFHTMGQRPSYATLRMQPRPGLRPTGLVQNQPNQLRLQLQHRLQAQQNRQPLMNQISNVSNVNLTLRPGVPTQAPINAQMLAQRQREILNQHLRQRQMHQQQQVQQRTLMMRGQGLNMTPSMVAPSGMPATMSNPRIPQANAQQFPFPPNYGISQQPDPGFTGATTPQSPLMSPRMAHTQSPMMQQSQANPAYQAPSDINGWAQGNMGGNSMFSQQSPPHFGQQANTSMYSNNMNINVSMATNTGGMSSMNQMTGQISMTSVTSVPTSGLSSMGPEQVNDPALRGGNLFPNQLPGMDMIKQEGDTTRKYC

| SMILES | inhibition |
| --- | --- |
| COc1ccc(C(=O)/C=C/Nc2ccccn2)cc1 | 30.8% (inactive) |
| COCCN(C(=O)CC1C(=O)NCCN1Cc1ccc(-c2ccccc2)cc1)C(C)C (stereo unspecified) | -6.54% (inactive) |
| CC(C)N=C(NS(=O)(=O)c1ccccc1)C(Cl)(Cl)Cl | 28.2% (inactive) |
| Cc1nc2ccccc2c2c1C(=O)N(c1ccc(C(=O)O)cc1)C2=O | -28.2% (inactive) |
| O=S(=O)(c1ccc(Cl)cc1)N1CCCC1c1nc(-c2ccc(Cl)cc2)no1 (stereo unspecified) | -14.7% (inactive) |
| O=C(CCl)N(Cc1cc(=O)[nH]c2ccccc12)c1ccccc1 | 50.5% (active) |
| COc1ccc(CNn2c(-c3cccs3)nc3ccccc3c2=O)cc1OC | 33.2% (inactive) |
| CN1/C(=C\C=C2/SC(=S)NC2=O)C(C)(C)c2ccccc21 | 15.6% (inactive) |
| O=C(O)CCC(=O)Nc1ccc(C(=O)OC2CCCCC2)cc1 | 29.4% (inactive) |
| NC(Cc1ccc(Cl)cc1)c1csc(NC(=O)NCC2CCCCC2)n1 (stereo unspecified) | 3.16% (inactive) |
| CC(=O)Nc1cccc(NC(=O)CSc2nc(C3CC3)nc3ccccc23)c1 | 27.2% (inactive) |
| COc1cc(CNc2ccc3[nH]c(=O)[nH]c3c2)cc(Br)c1OCc1ccc(F)cc1 | 29.9% (inactive) |
| COC(=O)c1nn(-c2ccc3c(c2)CCN3C(C)=O)cc1O | 43.5% (inactive) |
| O=C(COC(=O)c1cccc(F)c1)Nc1cccc(S(=O)(=O)N2CCCCC2)c1 | 2.48% (inactive) |
| Cc1ccc(C(=O)c2cnc3ccccc3c2-c2ccccc2)cc1 | 16.4% (inactive) |
| COc1ccc(/C=C2\SC(=S)N(CCCC(=O)N3CCN(C)CC3)C2=O)cc1 | 2.68% (inactive) |
